Compound activity as filed in PubChem BioAssay.
This is one part of a sample in which hits are shown more often than they occur.
CBX7 AlphaScr: inhibitors of human CBX7 binding to H3K27me3 peptide; O95931; AlphaScreen His6-CBX7 / biotin-H3K27me3 peptide binding; active compounds read low; normalised signal (fraction of DMSO) (concentration not given with the values); 1.1% of 66,000 active; AID 1224903; in the data active = normalised signal below about 0.5
Target sequence (O95931 whole entry, looked up): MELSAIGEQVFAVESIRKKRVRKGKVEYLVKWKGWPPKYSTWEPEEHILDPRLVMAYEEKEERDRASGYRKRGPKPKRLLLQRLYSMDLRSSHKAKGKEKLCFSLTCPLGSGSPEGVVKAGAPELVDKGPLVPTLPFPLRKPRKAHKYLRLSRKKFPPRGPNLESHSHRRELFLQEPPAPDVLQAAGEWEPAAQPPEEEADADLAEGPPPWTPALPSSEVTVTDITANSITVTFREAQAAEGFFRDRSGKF
Numbers without * were called inactive.

SMILES	CBX7 AlphaScr
COC(=O)c1nnn(-c2nonc2N)c1CSc1nc2ccccc2o1	1
Cc1c(Cl)cccc1-n1ncnc1-c1cccc(Br)c1	1.2
O=C(Nc1nc(-c2nc3ccccc3s2)cs1)c1ccc(S(=O)(=O)N2CCCCCC2)cc1	1.1
O=C(Nc1cccc(-c2nc3ccccc3o2)c1)c1cnccn1	1.2
Cc1ccc(Cl)cc1NC(=O)CN(c1ccc(C(C)C)cc1)S(=O)(=O)c1c(C)nn(C)c1C	0.95
FC(F)Oc1ccc(C2CC(c3ccco3)=Nc3ccccc3S2)cc1 (stereo unspecified)	0.6
CCC1CCCCN1S(=O)(=O)c1ccc(C(=O)Nc2nnc(-c3cccc(OC)c3)o2)cc1 (stereo unspecified)	0.91
Cc1ccc(-c2noc(CN3CCOCC3)n2)cc1	1.3
Cc1ccc(-c2csc(N3CCN(Cc4ccc5c(c4)OCO5)CC3)n2)cc1	0.88
Cc1ccnc(NC(=O)CN(c2ccc(C(C)C)cc2)S(=O)(=O)c2c(C)nn(C)c2C)c1	1
CCOC(=O)C1CCCN(C(=O)CCC(=O)Nc2ccc3nc(N4CCC(C)CC4)cc(C)c3c2)C1 (stereo unspecified)	1
COc1ccccc1/C=C/c1nn2c(-c3ccccc3Cl)nnc2s1	1
O=C(NCCCN1CCCC1)c1ccc2c(c1)N(Cc1cccc(Cl)c1)C(=O)c1ccccc1S2	0.88
COc1ccc(C(=O)Nc2cccc(-c3nc4ccccc4o3)c2)cc1OC	1.3
O=C(NCCc1ccccc1)c1cc(=O)[nH]c2ccc(S(=O)(=O)N3CCCC3)cc12	1
NS(=O)(=O)c1ccc(NC(=O)Cn2nc(Cc3cccnc3)c3ccccc3c2=O)cc1	0.95
O=C(CCCN1C(=O)c2cccnc2C1=O)Nc1ccc(F)c(F)c1	1.1
CCOCCCNC(=O)c1cc(Nc2ccc(OC)c(OC)c2)nc2ccccc12	0.9
Cc1cccc(C)c1N(C)S(=O)(=O)c1ccc2[nH]cc(C(=O)NCCC3=CCCCC3)c(=O)c2c1	0.92
c1ccc(-c2nc(-c3c[nH]c4ccccc34)[nH]c2-c2ccccc2)cc1	0.8
COc1ccc(N2CCN(C(c3cccs3)C(C)NS(=O)(=O)c3ccc(F)cc3)CC2)cc1 (stereo unspecified)	0.49*
CC1CN(S(=O)(=O)c2ccc(C(=O)Nc3nnc(C4CC4)o3)cc2)CC(C)O1 (stereo unspecified)	0.64
O=C(Nc1nnc(-c2cccs2)o1)c1ccc(S(=O)(=O)N2CCCCC2)cc1	0.83
COc1cc(Nc2nc(-c3cc(C)ccc3C)cs2)c(OC)cc1Cl	0.69
COc1ccc(-c2c(C)nn3c(NC4CC4)cc(C)nc23)cc1OC	0.92
SMILES	CBX7 AlphaScr
CCCc1sc(Nc2ccccc2)nc1-c1ccc(Cl)c(Cl)c1	0.96
CCOc1ccc(NC(=O)CC2Nc3cc(C)c(C)cc3NC2=O)cc1 (stereo unspecified)	0.97
CCCCOc1ccc(C(=O)C(CN2CCN(c3ccc(F)cc3)CC2)c2ccccc2)cc1 (stereo unspecified)	0.67
CCOc1ccc(C(=O)Nc2cccc(-c3nc4ccc(C)cc4o3)c2)cc1Br	1.2
O=C(O)c1ccc(CSc2nnc(-c3ccccc3)n2Cc2ccccc2)cc1	1.1
COc1ccc(CNc2ccc3c(c2)nc(C)n3Cc2ccccc2)cc1OC	0.4*
CCc1ccc(N2CC(c3nc4ccccc4n3C)CC2=O)cc1 (stereo unspecified)	1
COc1ccc(N2CCN(c3oc(COc4cccc(C)c4)nc3C#N)CC2)cc1	0.49*
CCOC(=O)c1ccc(NC2c3ncccc3C(=O)N2Cc2ccc(F)cc2)cc1 (stereo unspecified)	0.45*
CCc1nnc(NC(=O)c2ccc(S(=O)(=O)N(CC)c3ccccc3)cc2)o1	0.073*
O=C(O)c1ccc(Nc2nc(-c3ccccc3)cs2)cc1	0.86
c1ccc(CN2CCC(NCCc3ccc4c(c3)OCO4)CC2)cc1	0.48*
COc1ccc(-n2cnc3cc(NC(=O)c4ccccc4)ccc32)cc1	1
COCc1nnc(NC(=O)c2ccc(S(=O)(=O)N3CC(C)CC(C)C3)cc2)o1 (stereo unspecified)	0.82
c1ccc(-c2nnc3sc(-c4ccccn4)nn23)cc1	0.8
CCCCN1CCCc2cc(CN(CCCN3CCOCC3)C(=O)Nc3ccccc3)ccc21	0.53
CCCC1=Nc2cc(C(=O)N3CCN(c4cc(C)ccc4C)CC3)ccc2Sc2ccccc21	0.65
O=C(NCCc1ccccc1)C1=CCN(S(=O)(=O)c2ccc(Br)cc2)CC1	1.1
O=S(=O)(Nc1nccs1)c1ccc(Nc2nnc(-c3ccc(Cl)cc3)c3ccccc23)cc1	0.23*
Cc1oc(-c2ccc(Cl)cc2)nc1CN1CCCC(C(=O)NC2CCCCC2)C1 (stereo unspecified)	1
O=c1[nH]c2ccc(S(=O)(=O)Nc3ccc(F)cc3)cc2[nH]1	1
Cc1ccc(C)c(-c2[nH]c(-c3cccc(O)c3)nc2-c2ccccc2)c1	0.59
CS(=O)(=O)c1ccc2nc(NC(=O)c3cc(-c4ccccc4)nc4ccccc34)sc2c1	0.65
Cc1ccn2cc(-c3ccc(S(=O)(=O)N4CCCCC4)cc3)nc2c1	1
COc1ccc(C(=O)CC2(O)C(=O)N(Cc3ccc(Cl)cc3)c3ccccc32)cc1 (stereo unspecified)	0.77
SMILES	CBX7 AlphaScr
COc1ccc(N2C(=O)CC(c3c[nH]c4ccccc34)C2=O)cc1 (stereo unspecified)	0.89
Oc1cccc(Nc2nnc(-c3ccc(Cl)cc3)c3ccccc23)c1	0.54
COc1ccc(C(=O)Nc2ccc3nc(N4CCOCC4)cc(C)c3c2)cc1	1.1
COCCNc1nc(-c2ccccc2F)nc2ccccc12	1.1
Cc1ccc(Sc2cc(C(=O)NCc3ccccn3)c3ccccc3n2)cc1	0.88
CC(=O)N1CCc2cc(S(=O)(=O)NC(C(=O)N3CCN(c4ccccc4)CC3)C(C)C)ccc21 (stereo unspecified)	0.87
N#Cc1nc(COc2cccc(Cl)c2)oc1N1CCCCCC1	0.45*
Cc1ccc2c(c1)N(CCC(=O)NCc1cccnc1)C(=O)C(C)O2 (stereo unspecified)	0.9
COc1ccc(N2CCN(Cc3nc(-c4ccc(C)cc4)no3)CC2)cc1	0.32*
Nc1nonc1-c1nc2ccccc2n1Cc1cc2c(cc1Cl)OCO2	1
COc1ccccc1N1CCN(c2nnc(C)c3ccccc23)CC1	1.2
CC(=O)Nc1ccc(Nc2nc(-c3c(C)nc4ccccn34)cs2)cc1	0.95
CC(CCc1ccccc1)NC(=O)Cc1c(C(=O)O)[nH]c2ccc(Cl)cc12 (stereo unspecified)	1
C=CCN(CC=C)S(=O)(=O)c1ccc(C(=O)Nc2nnc(C3CC3)o2)cc1	0.004*
CCOc1ccc(NCc2nc3ccccc3n2CCOc2ccccc2)cc1	0.18*
CCOc1cc2c(cc1OCC)C1C(C(=O)Nc3ccc(F)cc3F)c3ccccc3C(=O)N1CC2 (stereo unspecified)	1.1
CCOc1ccc2nc(N3CCCC(C(=O)N4CCN(c5ccccc5)CC4)C3)sc2c1 (stereo unspecified)	0.76
COc1ccc(-c2csc(Nc3ccc(O)cc3)n2)cc1OC	0.77
Fc1ccc(-c2cc(-c3ccccc3)nc3ncnn23)cc1	1
CC(C)Cc1ccc(-c2csc(Nc3ccc(Oc4ccccc4)cc3)n2)cc1	0.49*
Cc1cc(C)c(C(N)=O)c(Nc2ccc(Oc3ccccc3)cc2)n1	0.82
O=C(CCCn1c(=O)[nH]c2ccc(Br)cc2c1=O)NCc1cccnc1	0.99
O=C1CCc2cc(S(=O)(=O)NCCN3CCN(c4ccccc4)CC3)ccc2N1	0.99
Cc1cccc(NC(=O)c2cc3c(n(-c4ccc(Cl)cc4)c2=O)CC(C)(C)CC3=O)n1	1
COCc1nnc(NC(=O)c2ccc(S(=O)(=O)N(C)C)cc2)o1	0.56
COc1cccc(NC(=O)C(=O)NCCCn2ccnc2)c1	0.87
Cc1ccc(-c2noc(CN3CCN(c4ccc(F)cc4)CC3)n2)cc1	0.99
O=S(=O)(NCC(Nc1ccccc1)c1ccccc1)c1ccc(Cl)cc1 (stereo unspecified)	0.98
